Bioassay records (PubChem)
TDP1 cell CPT: qHTS for Inhibitors of human tyrosyl-DNA phosphodiesterase 1 (TDP1): qHTS in cells in presence of CPT. AID 686979, 2013. 420,000 compounds, 12% hits. Potency, µM (titrated, usually from 46.2 µM), inactives show top-dose activity change, negative = growth inhibition, actives largely listed as inhibitors. chicken DT40 Tdp1-/-;hTDP1 cells + 20 nM CPT, ATP luminescence, 48 h; also: potency is read from the fitted curve at half-maximal effect; nearly all actives have a fitted effect of over 55% in size
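Cell growth measured by CellTiter-Glo luminescence after a minimum 48 h, 37 C compound exposure with 20 nM CPT in Tdp1-knockout DT40 cells stably expressing hTDP1, seeded 400/well; qHTS titration format.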
IL-1B inflam inh: qHTS for Inhibitors of Inflammasome Signaling: IL-1-beta AlphaLISA Primary Screen; AID 743279, 2014; activity change, % at 57.5 µM; THP-1 LPS/ATP IL-1B secretion, AlphaLISA, 16 h; active compounds read low; 360,000 compounds, 4.7% hits; in the data active = activity change below about -50%; inconclusive = mostly about -30% to -49%
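THP-1 cells pretreated 1 hr with compounds (up to 57.5 uM final), then stimulated with LPS (250 ng/mL final) plus ATP (1.25 mM final); secreted IL-1B measured by AlphaLISA after 16 hr, decreased signal indicating inhibition.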
DT40 TDP1 no CPT: qHTS for Inhibitors of human tyrosyl-DNA phosphodiesterase 1 (TDP1): qHTS in cells in absence of CPT; Potency, µM (doses to about 46.2 µM), without a hit: top-dose activity change, negative = growth inhibition, most hits filed as inhibitors; DT40 Tdp1-/- hTDP1 cells, no CPT, ATP luminescence, 48 h; AID 686978, 2013; 420,000 compounds, 15% hits; also: potency is read from the fitted curve at half-maximal effect; nearly all actives have a fitted effect of over 55% in size
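DT40 Tdp1-/-;hTDP1 cells, no CPT (DMSO vehicle only), 400 cells/well; compounds pin-transferred; ≥48 hr, 37 °C; CellTiter-Glo 30 min RT dark, luminescence read.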
HT1080 IDH1KD tx: qHTS for induction of synthetic lethality in tumor cells producing 2HG: qHTS for the HT-1080-IDH1KD cell line | HT-1080 IDH1 knockdown viability, ATP luminescence, 48 h | AID 686971, 2013 | Potency, µM (titrated, usually from 46.1 µM), without a hit: top-dose activity, negative = toxicity, hits mostly cytotoxic | 360,000 compounds, 2% hits;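 also: potency is read from the fitted curve at half-maximal effect; 0% = DMSO wells and -100% = cell-free medium wells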
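CellTiter-Glo luminescence after 48 h compound exposure at 37 degrees C of IDH1-knockdown HT-1080 cells in 5% FBS RPMI. %Activity scaled between DMSO wells and cell-free media wells, with curves fitted and assigned curve classes.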
ELG1 DNA repair: qHTS screen for small molecules that inhibit ELG1-dependent DNA repair in human embryonic kidney (HEK293T) cells expressing luciferase-tagged ELG1; 330,000 compounds, 2.3% hits; Potency, µM (highest dose often 46.1 µM), for the others: at the highest dose activity change, negative = inhibition, hits mostly inhibitors; AID 504467, 2011; HEK293T ELG1-luciferase reporter, luminescence, 16 h; DNA damage induced by 5-fluorouridine; also: potency is read from the fitted curve at half-maximal effect; nearly all actives have a fitted effect of over 55% in size
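5-Fluorouridine DNA damage + compound/DMSO, 2,000 cells/well, 16 h, 37 °C/5% CO2. ONE-Glo, 30 min RT, luminescence. Readout = decrease in reporter signal.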
HT1080-NT tox: qHTS for induction of synthetic lethality in tumor cells producing 2HG: qHTS for the HT-1080-NT fibrosarcoma cell line | HT-1080-NT fibrosarcoma viability, CellTiter-Glo ATP luminescence, 48 h | Potency, µM (highest dose often 46.1 µM), without a hit: at the highest dose activity, negative = less viability, hits mostly cytotoxic | 360,000 compounds, 1.6% hits;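 also: NT is the 2HG producing partner of a matched IDH1 knockdown line; potency is read from the fitted curve at half-maximal effect; 0% = DMSO-treated cells and -100% = media-only wells without cells; nearly all actives have a fitted effect of over 55% in size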
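Toxicity toward the 2HG-producing NT line was scored as %Activity, normalised to DMSO and no-cell wells, from CellTiter-Glo luminescence after 48 hours' treatment.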
Starred values were filed as active, the others as inactive; ? = inconclusive; · = no result shown; [ ] = another dose, or the depositor's remark. Shown are actives, neighbours in structure and some others; about 19% of the full set was active somewhere. Unless noted, calls follow the shape of the dose curve; as a rule, active = well fitted curve in the direction sought with a large enough effect; inconclusive = small, poorly fitted or top-dose-only effect, or another doubt; inactive = no such curve, though single readings can be large; an effect the other way counts as inactive or inconclusive. Unless noted, % is scaled to controls: 0 for no effect and ±100 for the full control effect.

SMILES	TDP1 cell CPT	IL-1B inflam inh	DT40 TDP1 no CPT	HT1080 IDH1KD tx	ELG1 DNA repair	HT1080-NT tox
COCCNC(=O)c1ccc(Cn2c(SCC(=O)NC(C)C)nc3ccccc3c2=O)cc1	?	·	-17%	·	·	·
Cc1ccc(C)c(OCCCC(=O)Nc2ccccc2C(N)=O)c1	?	-3	16µM*	-7%	0%	-20%
CC(C)C(=O)NC(Nc1cccc2cccnc12)C(Cl)(Cl)Cl (stereo unspecified)	15µM*	7	13µM*	-3%	-13%	-14%
OC[C@@H](O)[C@H](O)[C@H](O)[C@@H](O)CO	-13%	·	-1%	·	·	·
COc1cc(SC)ccc1C(=O)Nc1ccc(OCC(=O)N2CCOCC2)cc1	-7%	·	?	0%	?	-8%
COCCn1nnnc1C(c1ccccc1)N1CCN(Cc2ccc3c(c2)OCO3)CC1 (stereo unspecified)	-11%	-18	?	4%	0%	1%
Clc1cccc(Cc2c(-c3cccc(Cl)c3)nc3c4ccccc4ccn23)c1	?	32	16µM*	2%	·	3%
O=C1CCC/C=C/C[C@@H](CC(=O)N(CCO)Cc2ccccc2)C(=O)NC[C@@H](c2ccccc2)O1	6%	13	-27%	1%	16%	4%
COc1ccc2oc(C(=O)N3CCN(C(c4ccccc4)c4ccccc4)CC3)c(C)c2c1	?	-25	18µM*	-23%	-7%	-20%
COc1cc(-c2cc(-c3ccc(F)cc3)nc(N)c2C#N)ccc1O	?	1	?	-24%	?	-9%
Fc1cccc(Cc2noc(CN3CCC(c4ccncc4)CC3)n2)c1	18µM*	23	13µM*	-24%	-12%	-11%
Cc1ccc(C(=O)NC(=S)Nc2cccc(NC(=O)c3ccccc3)c2)cc1[N+](=O)[O-]	?	-7	16µM*	1%	?	-1%
COCc1ccc(CN2CCOc3c(cc(-c4ccc(SC)cc4)cc3OC)C2)o1	1%[9.04 µM]	·	-21%	·	·	·
COc1ccc(S(=O)(=O)N2CCCCCC2)cc1NC(=O)Cc1ccccc1	3%	16	9%	4%	?	0%
O=C(NC1CCCC1)c1ccc2c(=O)n(Cc3ccccc3)c(SCc3ccc([N+](=O)[O-])cc3)nc2c1	?	·	-15%	·	·	·
O=C(CCN1C(=O)C2C3C=CC(C3)C2C1=O)Nc1ccccc1 (stereo unspecified)	-1%	14	2%	-3%	-18%	0%
O=C(CSc1cccc[n+]1[O-])c1ccc(Cl)s1	0.73µM*	-8	1.3µM*	?	?	?
CCN(CC)CCn1c(=N)n(CCOc2ccccc2Cl)c2ccccc21	3.7µM*	·	4.1µM*	·	·	·
COc1cc(Cl)c(C)cc1NC(=O)c1ccccc1NC(=O)CN1CCN(c2ccccn2)CC1	18µM*	-66*	26µM*	-19%	·	?
O[C@H]1C[C@H](c2ccc(Cl)cc2)N(CC2CCCCC2)C[C@@H]1n1cc(-c2ccc(F)cc2)nn1	?	15	?	7%	·	9%
Cc1c(C)n(C)c2ccc(C(=O)NCc3cccc(F)c3)cc12	23µM*	·	16µM*	·	·	·
Cc1cccc2c1-c1sc(C(=O)NCCCN3CCN(c4cccc(Cl)c4)CC3)cc1CO2	23µM*	·	?	·	·	·
CSc1ccc(CN(C)C(=O)c2ccc(S(=O)(=O)Nc3ccccc3)cc2)cc1	18µM*	-50*	21µM*	-16%	-14%	1%
CC(=O)C1=CCC(c2ccccc2)N(Cc2ccccc2)C1 (stereo unspecified)	?	-112*	15µM*	?	·	?
CCc1ccc(S(=O)(=O)c2nnn3c2nc(NCCNC(C)=O)c2ccccc23)cc1	-1%	-64*	6%	5%	6%	29%
SMILES	TDP1 cell CPT	IL-1B inflam inh	DT40 TDP1 no CPT	HT1080 IDH1KD tx	ELG1 DNA repair	HT1080-NT tox
Cc1nc2sc(C(c3ccco3)N3CCN(C(c4ccccc4)c4ccccc4)CC3)c(O)n2n1 (stereo unspecified)	?	-7	18µM*	-24%	?	-12%
O=C(OCC(=O)N1CCCC1=O)c1nc(Cl)c(Cl)c(Cl)c1Cl	-6%	-95*	3%	?	?	-7%
CCCCc1nc(Cl)c(C#N)c2c1CSC(C)(C)C2	-17%	46	-20%	-4%	10%	-2%
Cc1cc(Cl)ccc1NC(=O)Cn1nnc2sc(-c3ccccc3)cc2c1=O	0%	·	?	·	·	·
CCc1ccc(-n2c3nc(=O)[nH]c(=O)c-3cc3c(C)nn(-c4ccccc4)c32)cc1	6%	·	10%	·	·	·
COc1cc(CNc2ncnc3c2ncn3[C@H]2CN(Cc3cccc4ccccc34)C[C@@H](CO)O2)cc(OC)c1OC	18µM*	-15	23µM*	?	·	?
COc1ccccc1C1CN(Cc2cnn(C)c2C)Cc2ccccc2O1 (stereo unspecified)	-2%[9.04 µM]	·	-21%	·	·	·
Cc1c[n+](CC(=O)c2ccccc2)cs1	-10%	-1	-17%	15%	?	21%
Cc1cccc(Cn2c(C)c(C)c3cc(C(=O)NCc4ccco4)ccc32)c1	16µM*	·	23µM*	·	·	·
NC(c1csc(Nc2ncccn2)n1)c1ccccc1Cl (stereo unspecified)	21µM*	-1	21µM*	?	·	?
CCOC(=O)N1CCN(C(=O)c2ccc3c(=O)n(Cc4ccc(OC)cc4)c(=S)[nH]c3c2)CC1	?	-8	?	-8%	13µM*	-11%
